# From PubChem BioAssay (NCATS)
# Results filed as inconclusive are left out. A number with no mark means an inactive call. Active and inactive are the calls of the source. Calls follow the shape of the dose curve; as a rule, active = well fitted inhibition curve with a large enough effect; inconclusive = small, poorly fitted or top-dose-only effect; inactive = flat fitted curve, though single readings scatter. Where a SMILES comes first, the peptide text is derived from it. [ ]: non-standard residue; d: D form. ξ: configuration not given here. ξTyr(βOH) = NC(C(=O)O)C(O)c1ccc(O)cc1
# Key:
# Assay in all cases: Cytotoxic Profiling of Annotated Libraries Using Quantitative High-Throughput Screening (AID 1296008); also: nearly all actives have a fitted effect of over 60% in size
# Conditions in all cases: Five cell lines viability, CellTiter-Glo ATP luminescence, 48-72 h; max response: hits give low values
# CRL-7250 = normal cell line; test system: CRL-7250
# Method in brief: (§1)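 Cells exposed to compounds for 48 or 72 hr at 37 degrees Celsius. Viability read as ATP-coupled luminescence with CellTiter-Glo after 10 min at room temperature.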
# HEK293 = test system: HEK293
# Method in brief: as §1
# HaCat = test system: HaCat
# Method in brief: as §1
# KB-3-1 = test system: KB-3-1
# Method in brief: as §1
# NIH3T3 = test system: NIH3T3
# Method in brief: as §1
# % is scaled to controls: 0 for no effect and ±100 for the full control effect; potency is read from the fitted curve at half-maximal effect.
Structure (SMILES),max response (CRL-7250) [%],max response (HEK293) [%],outcome (HaCat),max response (KB-3-1) [%],outcome (NIH3T3),outcome (CRL-7250),max response (HaCat) [%],outcome (KB-3-1),Potency (HEK293)
CC(C)C1NC(=O)CNC(=O)C2CCCN2C(=O)C(Cc2c[nH]c3ccccc23)NC(=O)CNC(=O)C(C(O)c2ccc(O)cc2)NC(=O)CNC1=O (stereo not given) (cyclo(G[ξTyr(βOH)]GWPGV); configuration not given here),-8.12,1.2,inactive,2.88,inactive,,,,
O=S(=O)(O)c1ccc(Nc2ncnc3c2ncn3[C@@H]2O[C@H](CO)[C@@H](O)[C@H]2O)cc1,,-6.97,,,inactive,inactive,-25.7,inactive,
COC(=O)C1=CO[C@@H](O[C@@H]2O[C@H](CO)[C@@H](O)[C@H](O)[C@H]2O)[C@H]2[C@@H]1C=C[C@]21C=C([C@H](C)OC(=O)/C=C/c2ccc(O[C@@H]3O[C@H](CO)[C@@H](O)[C@H](O)[C@H]3O)cc2)C(=O)O1,-2.8,4.82,inactive,9.99,inactive,,,,
O=C(Nc1cc(-c2ccccc2)nn1-c1ccccc1F)c1ccc([N+](=O)[O-])cc1,-9.65,,,-2.53,inactive,,2.32,,23.1 µM (active)
COCc1c(O)c(C(=O)O)c(C)c2c1OC(=O)c1c(C)cc(O)c(CO)c1O2,0.001,-3.82,inactive,,inactive,,,inactive,
C=C1C(=O)OC2CC(COC(=O)C(C)C)=C(C(C)CCCOC(C)=O)[C@@H](OC(C)=O)C12 (stereo not given in full),-4.9,5,,,inactive,,4.28,inactive,
